target: Cyclin-dependent kinase 4 (Homo sapiens) (UniProt P11802); details: at 1 µM
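Also: enzyme tested as the CDK4–cyclin D complex, with the value reported as mean percent inhibition.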

Cyclin-dependent kinase 4 (Homo sapiens), sequence (P11802 whole entry): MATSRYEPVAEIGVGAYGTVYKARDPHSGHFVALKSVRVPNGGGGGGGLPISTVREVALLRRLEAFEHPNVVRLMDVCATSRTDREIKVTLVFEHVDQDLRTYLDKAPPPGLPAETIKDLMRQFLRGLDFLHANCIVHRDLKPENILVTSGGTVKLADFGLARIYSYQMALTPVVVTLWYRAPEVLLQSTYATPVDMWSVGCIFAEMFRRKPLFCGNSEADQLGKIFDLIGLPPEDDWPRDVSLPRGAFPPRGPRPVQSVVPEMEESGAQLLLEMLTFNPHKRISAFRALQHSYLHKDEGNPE

| Compound | inhibition [%] |
| --- | --- |
| O=C(Nc1n[nH]c2cc(-c3ccc(F)cc3)ccc12)C1CC1 | 6.92 |
| O=S(=O)(CCNCc1ccc(-c2ccc3ncnc(Nc4ccc(OCc5cccc(F)c5)c(Cl)c4)c3c2)o1)c1ccccc1 | 5.57 |
| COc1cc2ncn(-c3cc(OCc4ccccc4C(F)(F)F)c(C(=O)N(C)C)s3)c2cc1OC | 1.39 |
| COc1ccc(-c2cc3c(N)ncnc3o2)cc1 | 3.35 |
| Cc1ccc2c(-c3ccnc(Nc4ccccc4)n3)c(-c3ccc(F)cc3)nn2n1 | 6.75 |
| Nc1nc(-c2cccc(Cl)c2)c(-c2ccc3ncccc3n2)s1 | 1.92 |
| CNC(=O)c1cncc(/C=C/c2ccccc2Cl)c1 | -0.33 |
| COc1ccc2c(-c3ccnc(Nc4cccc(OC(F)(F)F)c4)n3)cnn2n1 | 18 |
| CCCN1CCC(c2ccc(Nc3nc(Nc4cc(F)ccc4C(N)=O)c4cc[nH]c4n3)c(OC)c2)CC1 | 25.7 |
| COc1cc2c(cc1Nc1nc(Nc3ccsc3C(N)=O)c3cc[nH]c3n1)N(C(=O)CN(C)C)CCC2(C)C | 8.61 |
| Fc1ccc(-c2cc(-c3c[nH]nc3-c3ccccn3)ccn2)cc1 | 1.18 |
| CCNC(=O)O[C@H]1CN[C@H](C#Cc2cc3ncnc(Nc4ccc(OCc5cccc(F)c5)c(Cl)c4)c3s2)C1 | 3.42 |
| c1ccc(COc2ccc(Nc3ncnc4ccc(-c5ccco5)cc34)cc2)cc1 | 2.95 |
| NC(=O)c1sc(-n2cnc3ccc(C(F)(F)F)cc32)cc1OCc1ccccc1Br | 2.94 |
| CS(=O)(=O)CCNCc1ccc(-c2ccc3ncnc(Nc4ccc(OCc5ccccc5)c(C(F)(F)F)c4)c3c2)o1 | 3.96 |

Source: ChEMBL document CHEMBL1961873, “Compounds: GSK PKIS; Assays: Nanosyn kinase panel” (2012)
